Bioassay records deposited in PubChem BioAssay by National Center for Advancing Translational Sciences (NCATS).
LASV entry inh – Lassa virus entry inhibition; Potency, µM (highest dose often 37.9 µM), actives largely listed as inhibitors; 1.2% of 300,000 active; Lassa virus pseudotype entry inhibition, cell reporter; calls by dose curve; tested in HEK293 cells; further: nearly all actives have a fitted effect of over 50% in size
HCV inh – blocks hepatitis C virus; 3.4% of 340,000 active; AID 651820; Potency, µM (highest dose often 41.8 µM), actives largely listed as inhibitors; Huh7.5.1 HCVcc-Cre infection, luciferase reporter, 44 h; active means well fitted inhibition curve with a large enough effect; inconclusive means small, poorly fitted or top-dose-only effect, or another doubt; inactive means no such curve, though single readings can be large or run the other way
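Reporter virus HCVcc-Cre (~0.5 moi) infects cells exposed to compound; seeding density 1,000 cells/well with 4 h settling beforehand. Luminescence, 15 sec read, taken 44 h post-infection following a 15 min RT substrate incubation.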
FMDV inh – foot and mouth disease virus antiviral activity. FMDV antiviral cell-based qHTS. Potency, µM (doses to about 57.9 µM), usual class: inhibitors. 1.2% of 410,000 active. AID 1159524; calls by dose curve; tested in HEK293T cells; further: read-out not given here; nearly all actives have a fitted effect of over 45% in size
SARS PLpro yeast – inhibitors of SARS-CoV papain-like protease in yeast; S. cerevisiae expressing SARS-CoV PLpro, growth rescue; Potency, µM (doses to about 32.9 µM), hits mostly activators; 0.19% of 330,000 active; calls by dose curve; further: nearly all actives have a fitted effect of over 55% in size
HCMV antiviral – blocks human cytomegalovirus replication; HFF cells, HCMV-luciferase reporter, 72 h; stronger effect = lower value; activity change, negative = inhibition, % at 57.5 µM; 4.5% of 410,000 active; in the data active means activity change below about -60%; inconclusive means no clear call, values can overlap the other calls; inactive means above about -39%
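Human foreskin fibroblasts infected with luciferase-reporter HCMV at MOI 1 PFU/cell, compounds at two doses. Luciferase measured 72 h post infection; normalized to buffer-only basal and Salinomycin (10uM) controls.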
MARV entry inh – blocks Marburg virus binding to or entry into cells; Marburg virus pseudotyped entry inhibition, cell reporter; Potency, µM (top dose mostly 37.8 µM), most hits filed as inhibitors; 1.8% of 300,000 active; calls by dose curve; tested in HEK293 cells
Each line names hits and unclear results; the compound was inactive in the other large screens. Hits are enriched below; roughly 8% of the tested compounds scored in any of these assays.

CCCS(=O)(=O)c1ncc(Cl)c(C(=O)Nc2ccc(S(=O)(=O)Nc3ncccn3)cc2)n1	none (no result: LASV entry inh, MARV entry inh)
O=C1c2ccccc2C(=O)c2c1ccc(O)c2O	none (no result: LASV entry inh, SARS PLpro yeast, MARV entry inh)
Cc1ccc(N(C)S(=O)(=O)c2cccc(C(=O)Nc3nc4ccccc4[nH]3)c2)cc1	LASV entry inh 16µM, HCV inh 11µM, HCMV antiviral -87, MARV entry inh 12µM
COc1ccc(-c2cc(C(F)(F)F)n3nc(C(=O)Nc4sc5c(c4C#N)CCC(C)C5)cc3n2)cc1OC (stereo not drawn)	none (no result: HCV inh, SARS PLpro yeast)
CCC[C@H]1[C@@H](NS(=O)(=O)c2ccc(C(F)(F)F)cc2)CC[C@@]23CCCN2C(=O)CCC[C@@H]13	none (no result: LASV entry inh, HCV inh, FMDV inh, SARS PLpro yeast, MARV entry inh)
Cc1ccc[n+](CC(=O)/C=C2\N(C)c3ccccc3C2(C)C)c1	FMDV inh inconclusive, HCMV antiviral -97.5, MARV entry inh inconclusive
O=C(NC(=S)Nc1ccc(CN2CCOCC2)cc1)c1ccc(-c2ccc(Br)cc2)o1	LASV entry inh inconclusive, MARV entry inh inconclusive (no result: HCMV antiviral)
Cc1ccc(S(=O)(=O)N(C)Cc2nc(-c3ccccc3)oc2C)cc1	none (no result: HCV inh, SARS PLpro yeast, MARV entry inh)
CC(=O)c1cc2c(cc1NC(=O)Cc1ccsc1)OCO2	HCV inh 5.62µM (no result: LASV entry inh, MARV entry inh)
O=C(Nc1ccc(CN2CCOCC2)cc1)c1ccc(Cl)cc1Cl	HCV inh 10µM (no result: LASV entry inh, MARV entry inh)
Cc1ccnc(Nc2ccc(CCO)cc2)n1	none (no result: LASV entry inh, HCV inh, SARS PLpro yeast, MARV entry inh)
CC(=O)c1ccc(N2CCN(S(=O)(=O)c3ccc4c(c3)CC(C)N4C(C)=O)CC2)cc1 (stereo not drawn)	LASV entry inh inconclusive, HCV inh 6.3µM, FMDV inh inconclusive, MARV entry inh inconclusive
CC[C@@H](O)C[C@H]1CCC[C@@]2(C[C@@H]3OC(=O)/C=C/[C@@](C)(O)[C@@H](O)[C@H](C)[C@@H](O)[C@H](OC4CCC(N(C)C)C(C)O4)[C@@H](O)[C@](C)(O)CCCCC/C=C/[C@@H]4CC(C)(C)O[C@@]4(O)C[C@H](O2)[C@H]3C)O1 (stereo partly drawn)	LASV entry inh inconclusive, HCV inh inconclusive, FMDV inh inconclusive, HCMV antiviral -97 (no result: SARS PLpro yeast)
COc1cc(C2=N/C(=C\c3ccccc3)C(=O)O2)cc(OC)c1OC	none (no result: LASV entry inh, HCV inh, SARS PLpro yeast, HCMV antiviral, MARV entry inh)
CCN(CC)CCN(C(=O)c1cc2c(ccc3ccccc32)oc1=O)c1nc2cc3c(cc2s1)OCCO3	HCMV antiviral -98, MARV entry inh inconclusive
COc1cc2c(cc1NC(=O)COc1ccc(Cl)cc1)oc1ccccc12	none (no result: HCV inh, SARS PLpro yeast)
Cc1ccc2c(c1)C(=O)C(=O)N2Cc1ccc(C(F)(F)F)cc1	HCV inh inconclusive, HCMV antiviral inconclusive (no result: LASV entry inh, MARV entry inh)
COc1ccccc1-c1ccc(OCCCN2CCC(C(O)(c3ccccc3)c3ccccc3)CC2)cc1	HCMV antiviral -99 (no result: LASV entry inh, HCV inh, FMDV inh, SARS PLpro yeast, MARV entry inh)
CCOC(=O)C1(CCOC)CCN(Cc2ccncc2)CC1	LASV entry inh inconclusive
Cc1ccc(Cl)cc1N1CCN(C(=O)c2ccc3c(c2)CCN3S(=O)(=O)c2ccccc2)CC1	LASV entry inh inconclusive, MARV entry inh inconclusive (no result: HCV inh, SARS PLpro yeast)
O=C(NCc1ccc(Cl)cc1)N1CCN(Cc2ccccc2)CC1	HCV inh inconclusive, HCMV antiviral -93 (no result: LASV entry inh, MARV entry inh)
O=c1[nH]c(Nc2nc3ccccc3o2)nc2c1CCCC2	LASV entry inh 5.2µM, HCMV antiviral -99, MARV entry inh 6.5µM (no result: FMDV inh)
CC(=O)c1cccc(-n2c(=O)c3c4c(sc3n(Cc3cccc(C)c3)c2=O)CN(C(C)=O)CC4)c1	none (no result: LASV entry inh, HCV inh, SARS PLpro yeast)
Cc1ccccc1CS(=O)(=O)Cc1ccc(C(=O)NCCc2ccc(Cl)cc2)o1	LASV entry inh inconclusive, FMDV inh 28µM (no result: HCV inh, SARS PLpro yeast, MARV entry inh)
CCOC(=O)/C(C#N)=C/c1c(Oc2cccc(C)c2)nc2c(C)cccn2c1=O	none
CCN(CC)c1ccc2cc(NC(=O)CCC(=O)O)c(=O)oc2c1	LASV entry inh inconclusive, HCMV antiviral -66.4, MARV entry inh 1.83µM (no result: FMDV inh)
O=C(Nc1ccccc1)C1CCCN1C(=O)Nc1ccccc1[N+](=O)[O-] (stereo not drawn)	HCMV antiviral -62
Oc1c(C(Nc2ccccn2)c2ccccn2)ccc2cccnc12 (stereo not drawn)	LASV entry inh inconclusive, HCV inh inconclusive, SARS PLpro yeast inconclusive, HCMV antiviral -85.4, MARV entry inh inconclusive
Cc1ccc2[nH]c3c(c2c1)CN(C(=O)CN1CCN(C(=O)c2ccco2)CC1)CC3	none (no result: LASV entry inh, HCV inh, FMDV inh, MARV entry inh)
CCOc1ccc2oc(C(=O)N3CCN(c4ccccc4OCC)CC3)c(C)c2c1	none
Cc1c(C(=O)NCc2ccccc2Cl)sc2nc3n(c(=O)c12)CCC3	HCMV antiviral inconclusive (no result: HCV inh, SARS PLpro yeast, MARV entry inh)
Cc1ccc(N2CCN(C(=O)C3CCN(c4ncnc5c4nc4n5CCCCC4)CC3)CC2)c(C)c1	LASV entry inh inconclusive, FMDV inh inconclusive, HCMV antiviral -61.5 (no result: HCV inh, SARS PLpro yeast, MARV entry inh)
COc1ccc(NC(=O)C2CCCN(S(=O)(=O)c3ccc(C)cc3)C2)cc1OC (stereo not drawn)	FMDV inh 22µM, MARV entry inh inconclusive
O=C1ON=C(c2ccccc2)/C1=C/c1ccco1	FMDV inh 31.6µM
NC(=O)NC[C@@H]1CC[C@@H](Cc2ccc(-c3ccccc3)cc2)O1	none (no result: LASV entry inh, HCMV antiviral, MARV entry inh)
O=C1NC[C@@H](CCCCN2CCN(CCc3ccccc3)C(=O)C2=O)N(Cc2ccccc2)C1=O	none (no result: LASV entry inh, HCV inh, SARS PLpro yeast, MARV entry inh)
CC(Oc1cccc(Br)c1)C(=O)NNC(=O)c1ccccn1 (stereo not drawn)	HCV inh 5µM (no result: LASV entry inh, HCMV antiviral, MARV entry inh)
Cc1ccccc1C(=O)OCc1cc(=O)n2nc(C3CCCCC3)sc2n1	LASV entry inh inconclusive (no result: HCV inh, SARS PLpro yeast, MARV entry inh)
Cc1ccc(-c2c(C#N)c(N)n3c(nc4ccccc43)c2C#N)cc1	LASV entry inh inconclusive, HCV inh inconclusive, FMDV inh inconclusive, HCMV antiviral -72, MARV entry inh inconclusive
Clc1ccc(CSc2cnnc3ccccc23)cc1Cl	MARV entry inh inconclusive (no result: SARS PLpro yeast)
O=C(C1CCN(c2ncnc3c2nc2n3CCCCC2)CC1)N1CCN(c2cccc(Cl)c2)CC1	HCV inh inconclusive, FMDV inh 22.4µM, HCMV antiviral -91.1 (no result: MARV entry inh)
CC(=O)Nc1ccc(/C=C/c2ccc3cccc([N+](=O)[O-])c3n2)cc1	HCV inh 11µM, HCMV antiviral -90 (no result: LASV entry inh, MARV entry inh)
Cc1ccc(C)c(Sc2ccc(NC(=O)CCl)cc2)c1	LASV entry inh inconclusive, HCV inh inconclusive, FMDV inh 20µM, MARV entry inh inconclusive
